Source: ChEMBL document CHEMBL1961873, “Compounds: GSK PKIS; Assays: Nanosyn kinase panel” (2012)

Columns and labels:
[1] = molecular target: T1, Tyrosine-protein kinase ITK/TSK (Homo sapiens) (UniProt Q08881); conditions: at 1 µM;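 further: values are mean percent inhibition of ITK from the GSK PKIS screen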
T1 sequence (whole entry): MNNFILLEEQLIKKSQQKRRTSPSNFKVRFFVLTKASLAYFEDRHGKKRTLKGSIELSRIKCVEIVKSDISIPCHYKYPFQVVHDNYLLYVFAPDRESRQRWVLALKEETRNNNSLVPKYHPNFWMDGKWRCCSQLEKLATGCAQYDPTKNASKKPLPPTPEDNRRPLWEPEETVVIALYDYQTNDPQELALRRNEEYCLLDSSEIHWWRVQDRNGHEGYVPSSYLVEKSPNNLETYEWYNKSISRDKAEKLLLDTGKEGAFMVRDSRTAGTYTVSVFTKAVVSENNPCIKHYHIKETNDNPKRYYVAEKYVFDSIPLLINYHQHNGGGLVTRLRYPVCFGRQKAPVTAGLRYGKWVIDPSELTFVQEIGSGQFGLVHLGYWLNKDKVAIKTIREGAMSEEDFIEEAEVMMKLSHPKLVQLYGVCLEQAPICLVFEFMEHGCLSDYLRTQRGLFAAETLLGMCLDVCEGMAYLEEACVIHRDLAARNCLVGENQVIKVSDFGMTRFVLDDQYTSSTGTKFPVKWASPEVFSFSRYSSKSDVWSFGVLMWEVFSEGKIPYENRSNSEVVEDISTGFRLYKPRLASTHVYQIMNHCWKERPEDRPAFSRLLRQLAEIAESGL

[2] = molecular target: Tyrosine-protein kinase JAK1 (Homo sapiens) (UniProt P23458); conditions: at 0.1 µM
[3] = molecular target: Tyrosine-protein kinase JAK1 (Homo sapiens) (UniProt P23458); conditions: at 1 µM
[4] = molecular target: Tyrosine-protein kinase JAK2 (Homo sapiens) (UniProt O60674); conditions: at 0.1 µM
[5] = molecular target: Tyrosine-protein kinase JAK2 (Homo sapiens) (UniProt O60674); conditions: at 1 µM
[6] = molecular target: T2, Tyrosine-protein kinase JAK3 (Homo sapiens) (UniProt P52333); conditions: at 0.1 µM
T2 sequence (whole entry): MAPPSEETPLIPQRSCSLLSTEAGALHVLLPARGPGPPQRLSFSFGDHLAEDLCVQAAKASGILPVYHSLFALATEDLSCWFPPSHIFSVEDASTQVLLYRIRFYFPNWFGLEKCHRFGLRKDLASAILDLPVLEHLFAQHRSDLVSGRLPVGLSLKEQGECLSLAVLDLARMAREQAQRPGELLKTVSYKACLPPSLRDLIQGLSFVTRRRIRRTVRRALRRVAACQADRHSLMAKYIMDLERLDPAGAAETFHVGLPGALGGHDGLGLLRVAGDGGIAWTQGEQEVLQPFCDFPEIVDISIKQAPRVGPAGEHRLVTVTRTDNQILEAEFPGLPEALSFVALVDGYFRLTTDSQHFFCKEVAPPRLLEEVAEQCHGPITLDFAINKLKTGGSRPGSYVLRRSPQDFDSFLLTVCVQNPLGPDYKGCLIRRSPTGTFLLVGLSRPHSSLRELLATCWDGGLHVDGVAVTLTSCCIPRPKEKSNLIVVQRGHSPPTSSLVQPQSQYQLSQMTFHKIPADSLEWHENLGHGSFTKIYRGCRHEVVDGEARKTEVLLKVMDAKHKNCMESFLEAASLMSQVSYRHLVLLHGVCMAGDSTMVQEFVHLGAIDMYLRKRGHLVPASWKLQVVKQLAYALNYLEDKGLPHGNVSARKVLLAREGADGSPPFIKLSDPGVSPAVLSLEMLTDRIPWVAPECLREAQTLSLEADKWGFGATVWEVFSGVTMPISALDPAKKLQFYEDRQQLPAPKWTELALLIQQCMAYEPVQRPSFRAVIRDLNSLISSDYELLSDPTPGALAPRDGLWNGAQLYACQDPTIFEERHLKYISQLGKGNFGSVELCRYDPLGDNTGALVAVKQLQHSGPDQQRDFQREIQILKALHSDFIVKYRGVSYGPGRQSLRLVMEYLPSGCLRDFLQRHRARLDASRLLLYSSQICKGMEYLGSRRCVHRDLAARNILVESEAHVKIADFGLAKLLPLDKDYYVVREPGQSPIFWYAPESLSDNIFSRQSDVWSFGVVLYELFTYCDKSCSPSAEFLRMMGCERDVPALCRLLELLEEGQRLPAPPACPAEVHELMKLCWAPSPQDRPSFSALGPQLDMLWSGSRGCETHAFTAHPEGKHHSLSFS

[7] = molecular target: T2, Tyrosine-protein kinase JAK3 (Homo sapiens); conditions: at 1 µM
[8] = molecular target: Vascular endothelial growth factor receptor 2 (Homo sapiens) (UniProt P35968); conditions: at 0.1 µM
[9] = molecular target: Vascular endothelial growth factor receptor 2 (Homo sapiens) (UniProt P35968); conditions: at 1 µM
[10] = molecular target: Mast/stem cell growth factor receptor Kit (Homo sapiens) (UniProt P10721); conditions: at 0.1 µM
[11] = molecular target: Mast/stem cell growth factor receptor Kit (Homo sapiens) (UniProt P10721); conditions: at 1 µM
[12] = system: Mast/stem cell growth factor receptor Kit (Homo sapiens), P10721 [D816V]; conditions: at 0.1 µM
[13] = system: Mast/stem cell growth factor receptor Kit (Homo sapiens), P10721 [D816V]; conditions: at 1 µM
[14] = system: Mast/stem cell growth factor receptor Kit (Homo sapiens), P10721 [T670I]; conditions: at 0.1 µM
[15] = system: Mast/stem cell growth factor receptor Kit (Homo sapiens), P10721 [T670I]; conditions: at 1 µM
[16] = system: Mast/stem cell growth factor receptor Kit (Homo sapiens), P10721 [V560G]; conditions: at 0.1 µM
[17] = system: Mast/stem cell growth factor receptor Kit (Homo sapiens), P10721 [V560G]; conditions: at 1 µM
[18] = molecular target: Tyrosine-protein kinase Lck (Homo sapiens) (UniProt P06239); conditions: at 0.1 µM
[19] = molecular target: Tyrosine-protein kinase Lck (Homo sapiens) (UniProt P06239); conditions: at 1 µM
[20] = molecular target: Leukocyte tyrosine kinase receptor (Homo sapiens) (UniProt P29376); conditions: at 0.1 µM
Sequence of Leukocyte tyrosine kinase receptor (Homo sapiens) (P29376 whole entry): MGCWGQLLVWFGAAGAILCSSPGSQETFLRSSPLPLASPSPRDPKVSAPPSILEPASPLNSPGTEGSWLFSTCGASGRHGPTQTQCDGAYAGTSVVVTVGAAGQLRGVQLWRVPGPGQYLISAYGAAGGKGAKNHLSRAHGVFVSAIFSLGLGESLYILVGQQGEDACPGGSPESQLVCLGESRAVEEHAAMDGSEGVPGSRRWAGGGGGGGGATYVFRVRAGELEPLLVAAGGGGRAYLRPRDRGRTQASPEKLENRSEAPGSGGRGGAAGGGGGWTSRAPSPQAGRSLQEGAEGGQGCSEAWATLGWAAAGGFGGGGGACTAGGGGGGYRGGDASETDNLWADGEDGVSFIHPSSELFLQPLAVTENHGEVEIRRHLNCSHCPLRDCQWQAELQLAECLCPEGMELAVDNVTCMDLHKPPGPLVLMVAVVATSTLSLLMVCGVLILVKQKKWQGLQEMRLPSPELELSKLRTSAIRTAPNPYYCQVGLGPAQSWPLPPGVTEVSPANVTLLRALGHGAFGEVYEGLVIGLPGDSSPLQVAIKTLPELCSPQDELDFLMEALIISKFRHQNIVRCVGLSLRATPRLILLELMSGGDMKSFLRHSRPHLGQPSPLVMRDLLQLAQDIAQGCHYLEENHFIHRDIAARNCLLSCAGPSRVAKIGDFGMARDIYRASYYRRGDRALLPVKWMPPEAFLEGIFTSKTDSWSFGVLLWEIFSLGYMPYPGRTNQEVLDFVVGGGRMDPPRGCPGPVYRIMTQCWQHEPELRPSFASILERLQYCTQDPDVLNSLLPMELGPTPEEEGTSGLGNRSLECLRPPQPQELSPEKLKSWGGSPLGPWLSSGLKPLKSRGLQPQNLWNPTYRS

Sequence of Tyrosine-protein kinase Lck (Homo sapiens) (P06239 2-509 limits assumed): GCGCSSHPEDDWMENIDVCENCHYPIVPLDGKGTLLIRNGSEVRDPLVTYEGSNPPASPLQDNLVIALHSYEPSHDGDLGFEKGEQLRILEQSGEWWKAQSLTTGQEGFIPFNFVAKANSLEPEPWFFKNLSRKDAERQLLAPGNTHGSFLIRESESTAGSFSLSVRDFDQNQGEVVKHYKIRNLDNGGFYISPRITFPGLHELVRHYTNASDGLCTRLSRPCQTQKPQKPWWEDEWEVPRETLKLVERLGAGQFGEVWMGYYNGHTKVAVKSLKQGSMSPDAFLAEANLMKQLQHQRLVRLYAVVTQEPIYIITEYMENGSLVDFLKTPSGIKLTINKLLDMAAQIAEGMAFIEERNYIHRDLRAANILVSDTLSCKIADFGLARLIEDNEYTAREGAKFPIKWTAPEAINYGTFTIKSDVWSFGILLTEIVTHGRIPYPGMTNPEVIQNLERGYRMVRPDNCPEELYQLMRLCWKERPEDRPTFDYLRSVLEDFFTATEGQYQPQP
Sequence of Tyrosine-protein kinase JAK1 (Homo sapiens) (P23458 whole entry): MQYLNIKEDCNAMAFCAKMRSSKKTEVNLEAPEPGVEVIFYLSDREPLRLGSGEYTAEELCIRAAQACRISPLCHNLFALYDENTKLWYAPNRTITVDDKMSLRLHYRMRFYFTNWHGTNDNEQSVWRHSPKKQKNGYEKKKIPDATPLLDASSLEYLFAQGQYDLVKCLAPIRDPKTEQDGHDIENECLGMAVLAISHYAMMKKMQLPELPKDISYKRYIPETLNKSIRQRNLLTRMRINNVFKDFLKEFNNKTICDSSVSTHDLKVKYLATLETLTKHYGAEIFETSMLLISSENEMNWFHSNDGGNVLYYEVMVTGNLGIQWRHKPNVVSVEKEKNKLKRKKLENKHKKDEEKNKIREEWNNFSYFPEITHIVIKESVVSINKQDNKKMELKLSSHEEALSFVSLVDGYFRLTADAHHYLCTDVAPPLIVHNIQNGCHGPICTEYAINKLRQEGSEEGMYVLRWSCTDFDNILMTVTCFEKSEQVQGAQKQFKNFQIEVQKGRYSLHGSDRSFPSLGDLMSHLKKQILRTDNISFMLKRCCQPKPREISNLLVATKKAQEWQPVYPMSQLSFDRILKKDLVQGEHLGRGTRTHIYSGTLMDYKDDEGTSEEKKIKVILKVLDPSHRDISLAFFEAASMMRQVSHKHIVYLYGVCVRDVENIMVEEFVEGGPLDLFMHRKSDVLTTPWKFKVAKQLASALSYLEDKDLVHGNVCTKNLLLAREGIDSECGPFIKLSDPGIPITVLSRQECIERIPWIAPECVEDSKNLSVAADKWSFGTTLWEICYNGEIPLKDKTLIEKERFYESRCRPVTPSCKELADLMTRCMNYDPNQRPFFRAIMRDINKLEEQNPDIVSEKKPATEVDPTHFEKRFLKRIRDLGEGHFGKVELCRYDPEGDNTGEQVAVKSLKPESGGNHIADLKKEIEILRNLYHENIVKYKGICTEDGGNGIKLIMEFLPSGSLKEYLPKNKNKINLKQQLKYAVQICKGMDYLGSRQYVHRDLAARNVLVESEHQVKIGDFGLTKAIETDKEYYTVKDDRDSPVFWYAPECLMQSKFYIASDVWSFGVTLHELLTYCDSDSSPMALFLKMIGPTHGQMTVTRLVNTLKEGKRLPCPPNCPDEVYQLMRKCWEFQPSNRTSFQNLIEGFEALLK
Sequence of Tyrosine-protein kinase JAK2 (Homo sapiens) (O60674 whole entry): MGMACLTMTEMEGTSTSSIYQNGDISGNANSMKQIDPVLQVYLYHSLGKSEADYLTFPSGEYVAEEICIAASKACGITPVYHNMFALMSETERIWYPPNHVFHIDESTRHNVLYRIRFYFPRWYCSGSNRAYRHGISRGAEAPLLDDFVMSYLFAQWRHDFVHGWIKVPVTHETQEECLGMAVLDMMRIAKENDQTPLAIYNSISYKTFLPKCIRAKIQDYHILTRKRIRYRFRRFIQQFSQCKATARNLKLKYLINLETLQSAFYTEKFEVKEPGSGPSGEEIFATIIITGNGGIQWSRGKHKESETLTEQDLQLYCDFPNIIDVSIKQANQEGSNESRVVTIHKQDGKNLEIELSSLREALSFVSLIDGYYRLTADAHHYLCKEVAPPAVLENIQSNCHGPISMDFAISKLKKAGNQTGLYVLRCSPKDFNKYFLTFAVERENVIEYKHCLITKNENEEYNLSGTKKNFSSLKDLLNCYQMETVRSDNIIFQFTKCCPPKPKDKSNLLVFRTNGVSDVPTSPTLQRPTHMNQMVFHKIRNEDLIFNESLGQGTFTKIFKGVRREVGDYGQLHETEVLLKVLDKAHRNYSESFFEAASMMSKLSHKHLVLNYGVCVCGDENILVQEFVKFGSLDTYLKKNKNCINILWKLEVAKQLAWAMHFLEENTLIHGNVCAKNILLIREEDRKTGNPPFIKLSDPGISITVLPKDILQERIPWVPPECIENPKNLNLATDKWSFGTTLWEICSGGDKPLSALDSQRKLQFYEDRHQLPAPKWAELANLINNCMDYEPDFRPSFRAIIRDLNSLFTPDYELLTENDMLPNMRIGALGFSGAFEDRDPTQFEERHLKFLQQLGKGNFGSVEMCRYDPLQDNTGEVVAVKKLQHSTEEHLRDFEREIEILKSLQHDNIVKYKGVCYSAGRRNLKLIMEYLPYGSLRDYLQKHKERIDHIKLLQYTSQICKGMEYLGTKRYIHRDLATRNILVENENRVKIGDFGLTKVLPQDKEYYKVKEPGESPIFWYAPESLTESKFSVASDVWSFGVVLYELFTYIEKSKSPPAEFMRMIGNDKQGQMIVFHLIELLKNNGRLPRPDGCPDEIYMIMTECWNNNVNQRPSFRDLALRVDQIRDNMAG
Sequence of Mast/stem cell growth factor receptor Kit (Homo sapiens), P10721 [D816V] (P10721 whole entry D816V): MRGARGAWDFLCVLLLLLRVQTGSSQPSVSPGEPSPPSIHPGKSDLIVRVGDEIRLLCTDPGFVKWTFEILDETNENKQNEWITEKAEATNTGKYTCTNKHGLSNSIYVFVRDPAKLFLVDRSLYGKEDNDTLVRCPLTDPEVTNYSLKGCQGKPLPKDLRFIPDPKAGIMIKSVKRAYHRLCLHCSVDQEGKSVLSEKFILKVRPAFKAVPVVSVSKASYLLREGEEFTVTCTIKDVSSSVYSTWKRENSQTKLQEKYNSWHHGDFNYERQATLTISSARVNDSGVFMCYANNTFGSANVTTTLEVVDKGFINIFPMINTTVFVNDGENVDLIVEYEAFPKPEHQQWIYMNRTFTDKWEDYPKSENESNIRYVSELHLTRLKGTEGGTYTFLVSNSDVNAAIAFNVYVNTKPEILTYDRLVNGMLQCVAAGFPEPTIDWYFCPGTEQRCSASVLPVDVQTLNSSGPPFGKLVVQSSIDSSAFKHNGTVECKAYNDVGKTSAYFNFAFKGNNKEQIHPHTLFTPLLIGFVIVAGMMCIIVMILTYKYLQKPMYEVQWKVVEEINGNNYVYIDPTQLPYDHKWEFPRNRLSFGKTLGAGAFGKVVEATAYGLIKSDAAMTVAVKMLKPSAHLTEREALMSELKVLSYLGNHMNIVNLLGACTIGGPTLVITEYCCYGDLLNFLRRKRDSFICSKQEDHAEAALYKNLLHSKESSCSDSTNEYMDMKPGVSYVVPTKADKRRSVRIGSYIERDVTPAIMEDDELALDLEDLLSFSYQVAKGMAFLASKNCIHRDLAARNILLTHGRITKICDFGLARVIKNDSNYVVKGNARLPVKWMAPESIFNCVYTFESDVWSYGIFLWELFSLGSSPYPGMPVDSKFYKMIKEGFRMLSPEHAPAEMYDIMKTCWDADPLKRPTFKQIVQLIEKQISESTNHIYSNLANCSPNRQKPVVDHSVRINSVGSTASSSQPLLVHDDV
Sequence of Mast/stem cell growth factor receptor Kit (Homo sapiens) (P10721 whole entry): as the sequence (P10721 whole entry D816V) above, with V816D counted along it
Sequence of Mast/stem cell growth factor receptor Kit (Homo sapiens), P10721 [T670I] (P10721 whole entry T670I): as the sequence (P10721 whole entry D816V) above, with T670I, V816D counted along it
Sequence of Mast/stem cell growth factor receptor Kit (Homo sapiens), P10721 [V560G] (P10721 whole entry V560G): as the sequence (P10721 whole entry D816V) above, with V560G, V816D counted along it

Row | SMILES | inhibition [1] | inhibition [2] | inhibition [3] | inhibition [4] | inhibition [5] | inhibition [6] | inhibition [7] | inhibition [8] | inhibition [9] | inhibition [10] | inhibition [11] | inhibition [12] | inhibition [13] | inhibition [14] | inhibition [15] | inhibition [16] | inhibition [17] | inhibition [18] | inhibition [19] | inhibition [20]
1 | O=S(=O)(CCNCc1ccc(-c2ccc3ncnc(Nc4ccc(OCc5cccc(F)c5)c(Cl)c4)c3c2)o1)c1ccccc1 | 2.79% | 3.16% | 5.23% | 1.04% | 1.11% | -3.52% | -1.28% | 5.96% | 8.62% | 6.8% | 9.57% | 3.44% | 6.21% | 3.42% | 5.36% | 0.27% | -1.16% | 3.99% | 8.49% | 5.14%
2 | COc1ccc(-c2cc3c(N)ncnc3o2)cc1 | 0.68% | -0.12% | 7.71% | -0.86% | 3.1% | -0.88% | 0.39% | 0.19% | 2.97% | -0.07% | 8.52% | 1.15% | 0.89% | -0.3% | -2.59% | 4.17% | 2.93% | 0.2% | 5.93% | -0.7%
3 | CCCN(CCS(C)(=O)=O)Cc1ccc(-c2ccc3ncnc(Nc4ccc(OCc5cccc(F)c5)c(Cl)c4)c3c2)o1 | 1.15% | -0.11% | 4.59% | 0.69% | 3.22% | 0.2% | 2.79% | 4.89% | 8.91% | 2.87% | 4.79% | 1.86% | 4.14% | 2.58% | 3.62% | 1.8% | 3.3% | 2.06% | 5.97% | 2.12%
4 | COc1ccc(CNC(=O)c2ccc(-c3cc(-c4nnc(C)o4)ccc3C)cc2)cc1 | 2.72% | 7.51% | 19.9% | 1.15% | 1.48% | 1.7% | 3% | 5.17% | 9.11% | 2.42% | 6.51% | -5.34% | 4.89% | 2.12% | 3.18% | 4.68% | 4.58% | 0.44% | 3.44% | 1.41%
5 | CN(C)CCOc1ccc(-c2nc(-c3ccncc3)c(-c3ccc4c(c3)CC/C4=N\O)[nH]2)cc1 | 1.79% | 3.43% | 1.76% | 1.76% | 1.36% | -1.43% | 0.64% | 3.5% | 5.84% | 4.23% | 5.36% | 1.54% | 6.73% | 3.27% | 9.66% | 1.4% | 5.96% | 2.08% | 13.5% | 2.54%
6 | FC(F)(F)c1cccc(-c2nn3ncccc3c2-c2ccnc(Nc3ccc4c(c3)OCCO4)n2)c1 | 2.97% | -1.29% | -0.53% | 0.96% | 1.37% | -0.61% | 0.66% | 12.6% | 49.6% | 2.36% | 24.6% | 1.11% | 1.8% | 0.93% | 3.06% | -1% | 5.35% | 9.37% | 45.8% | 2.06%
7 | COc1cccc(-n2ncc3c(N/N=C/c4ccc(F)cc4)ncnc32)c1 | 2.7% | 4.84% | 6.9% | 1.38% | 4.42% | -1.52% | 1.02% | 8.15% | 20.6% | 5.42% | 17.1% | 7.16% | 7.84% | 5.29% | 5.91% | -0.37% | 5.46% | 13.5% | 45.5% | 4.1%
8 | CC(=O)NCc1cccc(C#Cc2cncnc2Nc2ccc(OCc3cccc(F)c3)c(Cl)c2)c1 | 0.81% | 0.65% | 4.76% | -0.2% | -3% | -0.21% | 4.46% | 0.67% | 8.91% | -1.01% | 0.4% | -2.07% | -2.37% | 1.52% | 1.39% | 1.82% | -0.41% | 0.34% | 1.6% | 1.56%
9 | CNC(=O)c1cccc(C#Cc2cncnc2Nc2ccc(OCc3cccc(F)c3)c(Cl)c2)c1 | -0.18% | -1.06% | 7.9% | 0.28% | 1.34% | -1.04% | 1.79% | 1.34% | 3.79% | 2.56% | 8.09% | 0.89% | 3.12% | 0.83% | 3.3% | 1.32% | 5.48% | 1.2% | 1.35% | 1.28%
10 | CNC(=O)c1cncc(/C=C/c2ccccc2Cl)c1 | 2.43% | 1.61% | 10.6% | 0.26% | 1.2% | 1.51% | 2.32% | 0.94% | 8.36% | 0.25% | 10.7% | -0.76% | 3.85% | -1.89% | 3.4% | 2.25% | 8.8% | 4.51% | 5.49% | -0.19%
11 | CS(=O)(=O)CCNCc1ccc(-c2ccc3ncnc(Nc4ccc(OCc5ccccc5)c(C(F)(F)F)c4)c3c2)o1 | 2.16% | 2.98% | 3.56% | 1.86% | -0.24% | -4.36% | -1.51% | 4.72% | 5.31% | 6.66% | 4.84% | 2.36% | 4.65% | 3.39% | 2.42% | 1.13% | -2.89% | 3.56% | 5.95% | 3.91%
12 | Nc1ncc(-c2cccc(S(N)(=O)=O)c2)c2scc(-c3ccc(F)c(Cl)c3)c12 | 3.69% | 2.73% | 6.91% | 0.29% | 1.31% | -2.63% | -0.64% | 6.89% | 34.2% | 38% | 98.1% | -0.67% | 5.44% | 3.88% | 5.82% | 3.89% | 50.5% | 12.9% | 52.4% | 10.7%
13 | CCc1nn2ncccc2c1-c1ccnc(NC2CC2)n1 | 1.59% | 1.35% | 0.58% | 0.9% | 1.59% | -2.87% | -0.27% | 3.91% | 5.8% | 3.6% | 7.72% | 0.04% | 1.83% | 1.32% | 2.12% | 0.78% | 3.12% | 2.82% | 6.75% | 3.02%
14 | Nc1nc(-c2cccc(Cl)c2)c(-c2ccc3ncccc3n2)s1 | 1.36% | 2.71% | 14.3% | 0.64% | 0.69% | -2.58% | -0.69% | 33.1% | 67.4% | 5.86% | 7.87% | 1.78% | 8.71% | 4.73% | 6.56% | -0.42% | -0.36% | 2.31% | 8.23% | 6.27%
